# Compound activity deposited in PubChem by Broad Institute.
# Only a sample is shown.
# aSyn UTR act: Activators working through SNCA 5'UTR binding (MLPCN). hit rate 7.1% among 300,000. alpha-synuclein 5'UTR reporter, activators screen. activity score, % (tested at 7.5 µM), hits read low; in the data active means activity score below about -60%
# The depositor's hits bear a star.
SMILES,aSyn UTR act
Cc1cccc(NC(=O)NCc2ccc3c(c2)OCO3)c1,-67*
O=C(Nc1cccc(-c2nnc(-c3ccccc3)o2)c1)C1CC1,-89*
O=C(Nc1ccccc1C(F)(F)F)c1cc2ccccc2o1,-209*
Cc1ccsc1/C=N/Nc1cccc(C(=O)O)c1,105
O=C1/C(=C/N(C(=O)c2ccco2)c2ccc(Br)cc2)Sc2ccccc21,-241*
Cc1ccc2nc(N(CCCN(C)C)C(=O)c3ccc4ncsc4c3)sc2c1,-84*
COc1ccc(-c2csc(NC(=S)NC(=O)/C=C/c3ccco3)n2)cc1Br,91
COc1ccc(C2CC(c3ccc4ccccc4c3)=NN2C(=O)COC(=O)C2CCC(=O)N2)cc1 (configuration not stated),-152*
CC(=O)c1c(C)nc(-c2ccccc2)nc1N,-72*
Cc1c(C(=O)Nc2ccc3c(c2)OCO3)oc2ccccc12,-137*
O=C(CSc1ncccn1)c1ccccc1Br,-64*
CCOC(=O)Cn1c(S(=O)(=O)Cc2ccccc2Cl)nc(-c2ccccc2)c1-c1ccccc1,54
O=c1c2[nH]c3ccccc3c2ncn1C1CCCCC1,-91*
O=c1cc(-c2ccc(O)cc2)oc2cc(O)cc(O)c12,-269*
Oc1ccccc1/C=N/Nc1nccnc1Cl,88
CCOC(=O)C(NC(=O)c1ccccc1Cl)(Nc1ccc(C)c(C)c1)C(F)(F)F (configuration not stated),-81*
COc1cc(SC)ccc1C(=O)Nc1ccc2c(c1)OCO2,-69*
COCCN1C(=O)/C(=C/c2ccc(N3CCCC3)cc2)SC1=S,-85*
Cc1ccc2ncc(NC(=O)c3ccc(F)cc3)c(=O)n2c1,-139*
OCCc1ccc(O)c(-n2nc3ccccc3n2)c1,-117*
Cc1ccccc1CSc1nnc(-c2ccccn2)n1C,-104*
Cc1nn(C)c(C)c1/C=C(/C(=O)C(C)(C)C)n1cncn1,89
Cc1ccc2nc(CCc3ccc(N)cc3)[nH]c2c1,-136*
CCc1ccc2c(c1)C1(NN=C(c3cccc4ccccc34)S1)C(=O)N2 (configuration not stated),76
COc1ccccc1-c1nnc(-c2ccc(N3CCOCC3)cc2)o1,-106*
SMILES,aSyn UTR act
O=C1NC(=S)S/C1=C\c1coc2ccccc2c1=O,-85*
CCOC(=O)c1cccc(NC(=O)c2ccc3c(c2)OCO3)c1,-126*
Cn1c(SCC(=O)c2ccccc2)nnc1-c1cnccn1,-67*
O=C(Nc1ccc(Br)cc1F)c1ccc2nsnc2c1,-106*
CCc1nnc(NC(=O)c2sc3nc4c(cc3c2N)CCCCC4)s1,-138*
O=[N+]([O-])c1cccc(-c2csc(Nc3ccccc3)n2)c1,-299*
OCCN(CCO)CC(O)COc1ccc(C23CC4CC(CC(C4)C2)C3)cc1 (configuration not stated),76
O=C(Nc1ccccc1)c1csc(-c2ccccc2)n1,-170*
CC(C)C/C=C1\CCc2c([nH]c3ccccc23)C1=O,-229*
O=C(OCc1nc2ccccc2s1)C1CCN(C2=NS(=O)(=O)c3ccccc32)CC1,-98*
Cc1cc(NC(=O)c2ccc(Cl)cc2Cl)no1,-185*
CCc1ccc(-c2cc(C)no2)cc1S(=O)(=O)N1CCN(c2ccccc2)CC1,-73*
O=C(c1ccc(F)cc1)c1cnc(Nc2ccccc2)s1,-161*
CCCCOc1ccc(N(CC(=O)NCc2ccccc2)C(=O)c2csnn2)cc1,-69*
COc1ccc(-n2ncc3c(NCc4ccc5c(c4)OCO5)ncnc32)cc1,-109*
COc1ccc(NC(=O)Nc2ccccc2F)c(C)c1,-98*
O=C(Nc1ccccc1)Nc1ccc2ccccc2n1,-89*
COc1ccc2nc(SCC(=O)N3CCCCC3)c(C#N)cc2c1,-107*
O=C(CSc1ccc(-c2ccc(-n3cccn3)cc2)nn1)Nc1ccccc1F,-141*
Cc1nn(C)c(C)c1CNC(=O)Nc1ccc(Cl)cc1,-89*
C=CCNC(=O)c1ccc2nc(Cc3ccc(OC)cc3)oc2c1,-139*
COc1ccc2cc(-c3ccccc3)ncc2c1,-65*
c1cncc(CNc2cccc(-c3nc4ccccc4[nH]3)c2)c1,-145*
Cc1ccc(CNC(=O)c2ccc(Cn3cc(-c4ccc(C)cc4)nc3-c3ccncc3)cc2)cc1,-177*
Cc1cccc2c1Sc1ccc(Cl)cc1CC2N1CCNCC1 (configuration not stated),104
SMILES,aSyn UTR act
O=C(Cc1ccccc1)NNc1ccc2ccccc2c1,-101*
Cc1ccc(-c2nc(-c3ccccn3)no2)cc1Cl,104
O=C(NCCc1ccccc1)c1cccnc1,-99*
O=C(Nc1ccccc1F)Oc1cccc(OC(=O)Nc2ccccc2F)c1,-108*
Cn1ccsc1=NC(=O)c1cccc(C#N)c1,-86*
CCC(C)OC(=O)c1[nH]c2c(c1C)C(=O)CC(c1ccc(N(C)C)cc1)C2 (configuration not stated),-92*
O=C(Nc1ccc(F)cc1)Nc1ccc(Cl)cn1,-121*
Cc1ccc(CCC(=O)Nc2ccccc2F)s1,-91*
CC(C)(C)c1cc(NC(=O)C2CCCO2)no1 (configuration not stated),-104*
Cc1cc(C)nc(/N=C(\N)Nc2ccc3c(c2)OCCO3)n1,-126*
C=CCSc1nnc(-c2ccc([N+](=O)[O-])cc2)o1,-140*
Cc1ccc(NC(=O)CSc2ncc3ccccn23)cc1,-67*
CCN1Cc2c(/C=C/c3ccccc3)nc3ccc(OC)cc3c2N(c2cccc(Cl)c2)C1,-66*
CC(C)c1ccc(OCc2nc(-c3ccccn3)no2)c(Br)c1,-67*
CC(C)c1ccc(/C=N/Nc2ccc(C(=O)O)cc2)cc1,85
O=C(c1ccccc1)n1c(=S)nc2ccccn21,-124*
O=c1oc(-c2cccs2)nc2sc3c(c12)CCCCC3,-90*
COc1ccc(N2CCN(c3nc4ccccn4c(=O)c3C=O)CC2)cc1,-68*
COc1ccccc1Nc1nc(-c2cccs2)cs1,-254*
CC(=O)c1ccc(NC(=O)c2cccc(NC(=O)c3ccccc3)c2)cc1,-116*
CCOc1ccc(-c2nc(-c3ccncc3)no2)cc1OCC,-95*
COc1ccc(/C=C2\CCC/C(=C\c3ccc(OC)c(OC)c3OC)C2=O)c(OC)c1OC,-71*
N#Cc1cn(-c2ccccc2)nc1C(=O)c1ccccc1,-192*
COc1ccc(/C=C2\N=C(SC)N(C)C2=O)cc1,-63*
CN(C)c1ccc(NC2=C(Cl)C(=O)c3ccccc3C2=O)cc1,-116*
SMILES,aSyn UTR act
Cc1ccc(NC(=O)Nc2ccc(F)c(Cl)c2)cc1,-165*
O=C(OCC(=O)N1CCCC1=O)c1nc(Cl)c(Cl)c(Cl)c1Cl,-131*
COCCn1c(COc2ccc(C)cc2)nc2ccccc21,-95*
O=c1c2cc(-c3ccccc3)sc2ncn1-n1cccc1,-255*
O=C(Cn1cc(C(F)(F)F)cc(Cl)c1=O)NCc1ccccc1,-113*
Nc1c(C(=O)N/N=C/c2cccnc2)cnn1-c1ccccc1,-67*
Cc1csc(NC(=O)c2ccc[nH]c2=O)n1,-85*
N#Cc1ccc(N2Cc3ccccc3C2=NC(=O)c2cccnc2Cl)cc1,-106*
Oc1cccc(/C=N/c2c(-c3ccco3)nc3ccccn23)c1,-72*
Cc1cccc(C)c1OCc1cc(C(=O)N2CCC(c3ccncc3)CC2)no1,-93*
COc1cc(/C=N/Nc2ccccn2)ccc1O,-91*
CCOC(=O)C1CCN(C(=O)/C=C/c2cccs2)CC1,-70*
O=C(Nc1ccc(N2CCCC2)cc1)c1cccc(F)c1,-203*
CN(C)c1ccc(Nc2nc(N)c3ccccc3n2)cc1,109
O=[N+]([O-])c1ccc(N/N=C/c2c[nH]c3ccccc23)cc1,-139*
CCOc1ccc(CNc2nc3ccccc3n2C)cc1,-125*
Cc1nc2ccccn2c1C(=O)N/N=C/c1ccc2c(c1)OCO2,-96*
